According to PubChem BioAssay (EPA / NIEHS):
Results filed as inconclusive are left out. Calls of active or inactive are those of the source. The calls were made as follows, unless noted: active = hit-call score of the fitted dose curve at least 0.9, where 1 is the maximum; inactive = score below 0.9.

How the values were obtained:
[1] = ACEA_ER_80hr: ACEA Biosciences xCELLigence Real-Time Cell Analysis on Estrogen Receptor Agonism for Proliferation (AID 2282667; active = hit-call score of the fitted dose curve at least 0.9, where 1 is the maximum); conditions: T47D proliferation, impedance (xCELLigence), 80 h
How it was run: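 Impedance readout (RT-CES) of T47D proliferation at 80 h post-dose; gain of signal vs DMSO baseline. Compounds: 8 conc, 1:4 serial, top 100 uM final, ≤0.5% DMSO; biological duplicate.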

[2] = ATG_CRE_CIS: Attagene CIS-FACTORIAL HepG2 Assay for human cAMP Responsive Element (CRE) binding protein 3 (AID 2282926); conditions: HepG2 CRE cis-reporter, Attagene multiplexed mRNA; actives raise or lower the signal
How it was run: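 Readout: fluorescently labelled reporter transcripts resolved by capillary electrophoresis after RT-PCR, taken 24 h post-dosing in transfected HepG2. Endogenous transcription factor activity drives each cis-element reporter; gain or loss of signal fitted relative to DMSO control.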

[3] = target: CCAAT/enhancer-binding protein beta (Homo sapiens) (UniProt P17676); assay: ATG_C_EBP_CIS: Attagene CIS-FACTORIAL HepG2 Assay for human CCAAT/Enhancer Binding Protein (C/EBP) beta (AID 2282927); conditions: HepG2 Attagene cis-factorial transcription factor reporter; actives raise or lower the signal
Chain of CCAAT/enhancer-binding protein beta (Homo sapiens) (P17676 whole entry, looked up): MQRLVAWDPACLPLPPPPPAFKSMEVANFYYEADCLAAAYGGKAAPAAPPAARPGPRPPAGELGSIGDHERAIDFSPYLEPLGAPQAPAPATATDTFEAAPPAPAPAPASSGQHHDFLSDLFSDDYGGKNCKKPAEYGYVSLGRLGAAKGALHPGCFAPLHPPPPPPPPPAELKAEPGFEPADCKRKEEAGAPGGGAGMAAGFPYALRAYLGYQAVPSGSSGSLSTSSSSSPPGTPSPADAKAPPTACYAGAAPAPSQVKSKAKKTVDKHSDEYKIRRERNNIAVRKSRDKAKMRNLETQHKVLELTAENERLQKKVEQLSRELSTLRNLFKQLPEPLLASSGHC
How it was run: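 Changes in reporter mRNA, rather than exogenous chimeric receptor activity, reflect native C/EBP signalling in transfected HepG2 cells dosed for 24 h; transcripts are detected by RT-PCR and capillary electrophoresis.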

[4] = ATG_CMV_CIS: Attagene CIS-FACTORIAL HepG2 Assay for human CMV (Internal Marker) (AID 2282928); conditions: HepG2 CMV promoter reporter, transcription factor profiling; actives raise or lower the signal;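 also: endpoint acts as a background internal control marker rather than a target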
How it was run: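 24 h chemical treatment, HepG2 with transient multi-reporter transfection; RNA → oligo(dT) RT → PCR → 6-FAM extension → HpaI digest → CE fluorescence. Bidirectional fit, DMSO negative control.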

[5] = ATG_DR4_LXR_CIS: Attagene CIS-FACTORIAL HepG2 Assay for human Liver X Receptor (LXR), DR4 submotif (AID 2282929); conditions: HepG2 Attagene DR4 cis-reporter, mRNA transcription; actives raise or lower the signal
How it was run: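 Fluorescence intensity of labelled reporter cDNA fragments, separated by capillary electrophoresis, gives the signal. HepG2 cells bearing cis-regulated reporter constructs were treated 24 h; activity fitted bidirectionally relative to DMSO negative control.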

[6] = ATG_AP_1_CIS: Attagene CIS-FACTORIAL HepG2 Assay for human Activator Protein 1 (AP-1) (AID 2282931); conditions: HepG2 Attagene cis-factorial AP-1 reporter mRNA; actives raise or lower the signal
How it was run: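 Multiplexed HepG2 reporter assay, 24 h dosing. mRNA induction detected by RT-PCR plus capillary electrophoresis. Activity fitted in both directions against DMSO.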

[7] = ATG_AP_2_CIS: Attagene CIS-FACTORIAL HepG2 Assay for human Activator Protein 2 (AP-2) (AID 2282932); conditions: HepG2 AP-2 cis-reporter, Attagene transcription factor profiling; actives raise or lower the signal
How it was run: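 Transiently transfected HepG2 cells are exposed to chemical for 24 h. Reporter transcripts are then measured as fluorescence following RT-PCR and capillary separation, and gain- or loss-of-signal is fitted relative to DMSO.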

[8] = ATG_BRE_CIS: Attagene CIS-FACTORIAL HepG2 Assay for human Bone Morphogenetic Protein (BMP) Response Element (BRE) (AID 2282933); conditions: HepG2 BMP response element reporter, Attagene transcription factor profiling; actives raise or lower the signal
How it was run: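 After a 24 h chemical treatment, transiently transfected HepG2 cells were lysed for RNA; reporter transcripts were quantified by fluorescent RT-PCR and capillary electrophoresis, normalised to DMSO.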

[9] = target: Retinoic acid receptor alpha (Homo sapiens) (UniProt P10276); assay: ATG_DR5_RAR_CIS: Attagene CIS-FACTORIAL HepG2 Assay for human Retinoic Acid Receptor Alpha (RARE), DR5 submotif (AID 2282934); conditions: HepG2 Attagene cis-factorial RARE DR5 reporter, mRNA; actives raise or lower the signal;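 as to AC50: reporter responds to endogenous RAR alpha beta and gamma in HepG2 not RARA alone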
Chain of Retinoic acid receptor alpha (Homo sapiens) (P10276 whole entry, looked up): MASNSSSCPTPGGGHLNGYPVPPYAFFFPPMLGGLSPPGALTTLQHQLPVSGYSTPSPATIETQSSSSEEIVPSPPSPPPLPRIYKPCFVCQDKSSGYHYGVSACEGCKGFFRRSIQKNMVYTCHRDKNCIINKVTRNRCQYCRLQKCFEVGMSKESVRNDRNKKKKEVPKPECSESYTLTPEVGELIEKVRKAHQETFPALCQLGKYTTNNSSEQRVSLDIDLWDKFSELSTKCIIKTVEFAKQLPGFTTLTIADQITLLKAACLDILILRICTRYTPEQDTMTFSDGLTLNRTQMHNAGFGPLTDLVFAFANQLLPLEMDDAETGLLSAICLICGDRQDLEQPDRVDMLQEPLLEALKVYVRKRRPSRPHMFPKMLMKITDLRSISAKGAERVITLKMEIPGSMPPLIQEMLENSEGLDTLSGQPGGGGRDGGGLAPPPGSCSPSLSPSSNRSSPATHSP
How it was run: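 HepG2, transient cis-reporter transfection, 24 h exposure. mRNA readout: RT-PCR, FAM label, HpaI cut, capillary electrophoresis. DMSO baseline, gain/loss fitting.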

[10] = target: Transcription factor E2F1 (Homo sapiens) (UniProt Q01094); assay: ATG_E2F_CIS: Attagene CIS-FACTORIAL HepG2 Assay for human E2F Transcription Factor 1 (AID 2282935); conditions: HepG2 Attagene cis-reporter, E2F reporter RNA transcripts; actives raise or lower the signal
Chain of Transcription factor E2F1 (Homo sapiens) (Q01094 whole entry, looked up): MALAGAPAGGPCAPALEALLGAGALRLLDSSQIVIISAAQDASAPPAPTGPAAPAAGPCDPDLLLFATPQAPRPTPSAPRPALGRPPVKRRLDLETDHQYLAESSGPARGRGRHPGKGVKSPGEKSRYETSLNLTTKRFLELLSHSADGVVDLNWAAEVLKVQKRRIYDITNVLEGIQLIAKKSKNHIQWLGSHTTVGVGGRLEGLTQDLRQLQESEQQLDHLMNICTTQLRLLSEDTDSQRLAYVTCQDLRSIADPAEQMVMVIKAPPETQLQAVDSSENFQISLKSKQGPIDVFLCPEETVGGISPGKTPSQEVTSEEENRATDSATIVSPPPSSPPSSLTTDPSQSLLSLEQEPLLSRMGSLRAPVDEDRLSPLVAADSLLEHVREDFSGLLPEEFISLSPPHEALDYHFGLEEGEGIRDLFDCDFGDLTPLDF
How it was run: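 Fluorescent RT-PCR products, digested with HpaI for 2 h at 37 C, are separated by capillary electrophoresis. Source RNA comes from transfected HepG2 cultures treated for 24 h.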

[11] = ATG_E_Box_CIS: Attagene CIS-FACTORIAL HepG2 Assay for human Enhancer Box (E-box) (AID 2282936); conditions: HepG2 E-box cis-reporter transcription, actives raise or lower the signal
How it was run: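 Fluorescent reporter fragments separated by capillary electrophoresis gave the signal; mRNA came from HepG2 cells transfected with cis-element reporters and treated 24 h. Curves fitted bidirectionally relative to DMSO controls.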

[12] = ATG_M_61_CIS: Attagene CIS-FACTORIAL HepG2 Assay for M61 Transcription Factor (Internal Marker) (AID 2282937); conditions: HepG2 Attagene CIS-FACTORIAL M61 internal marker reporter; actives raise or lower the signal
How it was run: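 Endogenous transcription factor activity in HepG2 is read through transiently transfected cis-element reporter units. After 24 h dosing, RNA undergoes reverse transcription, PCR and primer extension with 6-FAM before capillary electrophoresis; DMSO-referenced bidirectional fit.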

[13] = ATG_EGR_CIS: Attagene CIS-FACTORIAL HepG2 Assay for human Early Growth Response 1 (EGR1) (AID 2282938); conditions: HepG2 Attagene CIS-FACTORIAL EGR reporter mRNA; actives raise or lower the signal
How it was run: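 Activity is taken as induction or loss of reporter mRNA versus DMSO, fitted bidirectionally. Transcripts from cis-regulated reporter units in transiently transfected HepG2 were measured after 24 h by RT-PCR with capillary electrophoresis.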

[14] = ATG_M_19_CIS: Attagene CIS-FACTORIAL HepG2 Assay for M19 Transcription Factor (Internal Marker) (AID 2282939); conditions: HepG2 Attagene CIS-FACTORIAL M19 internal marker reporter; actives raise or lower the signal
How it was run: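 In this multiplexed cell assay, transiently transfected HepG2 reporter units report endogenous transcription-factor activity; after 24 hours of treatment, labelled reporter cDNA fragments are quantified by capillary electrophoresis and fitted bidirectionally against DMSO.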

[15] = ATG_ERE_CIS: Attagene CIS-FACTORIAL HepG2 Assay for Estrogen Response Element (ERE) (AID 2282940); conditions: HepG2 ERE cis-reporter, Attagene RNA transcript; actives raise or lower the signal
How it was run: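 Measuring endogenous transcription factor output, the assay doses transfected HepG2 cells for 24 hours and quantifies reporter transcripts by fluorescent RT-PCR and capillary electrophoresis, with DMSO as baseline.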

[16] = ATG_Ets_CIS: Attagene CIS-FACTORIAL HepG2 Assay for human Erythroblast Transformation Specific (ETS) (AID 2282941); conditions: HepG2 ETS cis-reporter transcription, actives raise or lower the signal
How it was run: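 Cis-regulated reporter mRNA induction in HepG2 (transient transfection), 24 h exposure, RT-PCR plus capillary electrophoresis detection; DMSO serves as negative control and baseline.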

[17] = target: Hepatocyte nuclear factor 3-beta (Homo sapiens) (UniProt Q9Y261); assay: ATG_FoxA2_CIS: Attagene CIS-FACTORIAL HepG2 Assay for human Forkhead box A2 (FOXA2) (AID 2282942); conditions: HepG2 cis-reporter transcription factor activity, 24 h; actives raise or lower the signal
Chain of Hepatocyte nuclear factor 3-beta (Homo sapiens) (Q9Y261 whole entry, looked up): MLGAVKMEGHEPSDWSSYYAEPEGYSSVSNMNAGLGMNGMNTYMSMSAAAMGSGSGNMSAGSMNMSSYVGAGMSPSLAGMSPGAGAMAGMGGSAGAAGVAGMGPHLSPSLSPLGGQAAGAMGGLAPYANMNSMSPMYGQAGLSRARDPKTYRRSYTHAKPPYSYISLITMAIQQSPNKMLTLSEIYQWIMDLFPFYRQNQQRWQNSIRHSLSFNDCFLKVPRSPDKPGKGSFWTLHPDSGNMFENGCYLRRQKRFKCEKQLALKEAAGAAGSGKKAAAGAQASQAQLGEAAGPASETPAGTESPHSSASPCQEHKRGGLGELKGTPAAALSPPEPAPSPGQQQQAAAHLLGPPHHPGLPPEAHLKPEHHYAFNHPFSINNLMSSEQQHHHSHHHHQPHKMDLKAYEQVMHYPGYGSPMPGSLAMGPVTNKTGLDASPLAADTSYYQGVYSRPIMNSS
How it was run: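 Reporter transcript induction is measured by fluorescence after capillary electrophoresis of RT-PCR products from HepG2 cells exposed 24 h. Cis-regulated reporter units report endogenous factor activity; curves fitted both directions against DMSO.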

[18] = ATG_FoxO_CIS: Attagene CIS-FACTORIAL HepG2 Assay for human Forkhead box O (FoxO) (AID 2282943); conditions: HepG2 Attagene cis-reporter, FoxO element, mRNA; actives raise or lower the signal
How it was run: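 Human hepatoma HepG2 cells carry transiently introduced reporter transcription units controlled by cis promoter elements. Chemical treatment lasted 24 h, and mRNA signal was compared with DMSO.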

[19] = ATG_GATA_CIS: Attagene CIS-FACTORIAL HepG2 Assay for human GATA Binding Protein (AID 2282944); conditions: HepG2 GATA cis-element reporter, Attagene multiplex mRNA; actives raise or lower the signal
How it was run: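 Measures endogenous transcription factor-driven reporter mRNA in HepG2 cells transiently carrying cis-regulated constructs. 24 h dosing; RNA via oligo(dT) reverse transcription, PCR, HpaI digestion, capillary electrophoresis; fitted relative to DMSO.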

[20] = target: Aryl hydrocarbon receptor (Homo sapiens) (UniProt P35869); assay: ATG_Ahr_CIS: Attagene CIS-FACTORIAL HepG2 Assay for human Aryl Hydrocarbon Receptor (Ahr) (AID 2282930); conditions: HepG2 AhR cis-factorial reporter transcription; actives raise or lower the signal
Chain of Aryl hydrocarbon receptor (Homo sapiens) (P35869 whole entry, looked up): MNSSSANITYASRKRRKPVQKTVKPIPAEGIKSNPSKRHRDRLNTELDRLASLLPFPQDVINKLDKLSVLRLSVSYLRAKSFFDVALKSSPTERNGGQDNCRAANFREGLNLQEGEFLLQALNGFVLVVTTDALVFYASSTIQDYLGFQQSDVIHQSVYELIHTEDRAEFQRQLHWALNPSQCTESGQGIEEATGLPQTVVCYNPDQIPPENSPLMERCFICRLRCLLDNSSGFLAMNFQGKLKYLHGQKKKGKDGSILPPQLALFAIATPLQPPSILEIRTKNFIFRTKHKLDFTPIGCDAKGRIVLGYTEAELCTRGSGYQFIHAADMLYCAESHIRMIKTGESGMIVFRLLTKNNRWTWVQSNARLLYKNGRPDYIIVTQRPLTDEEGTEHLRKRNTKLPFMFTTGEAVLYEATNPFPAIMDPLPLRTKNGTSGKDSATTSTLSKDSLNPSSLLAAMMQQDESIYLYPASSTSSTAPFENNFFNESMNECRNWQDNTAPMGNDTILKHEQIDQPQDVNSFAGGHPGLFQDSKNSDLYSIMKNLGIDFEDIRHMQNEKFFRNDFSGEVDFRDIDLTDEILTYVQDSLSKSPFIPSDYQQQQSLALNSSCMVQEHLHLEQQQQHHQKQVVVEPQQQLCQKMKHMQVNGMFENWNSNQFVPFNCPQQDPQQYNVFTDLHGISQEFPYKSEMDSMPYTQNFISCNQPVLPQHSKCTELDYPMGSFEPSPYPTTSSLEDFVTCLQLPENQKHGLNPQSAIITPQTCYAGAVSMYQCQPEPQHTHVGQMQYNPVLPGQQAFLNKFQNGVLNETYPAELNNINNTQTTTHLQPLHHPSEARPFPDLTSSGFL
How it was run: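 HepG2, transient MRTU (cis) transfection, 24 h exposure. RNA → cDNA → PCR → 6-FAM primer extension → HpaI 2 h 37 C → CE. Fit: bidirectional, DMSO baseline.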

Measured: AC50

CC1=CCC2CC1C2(C)C (centres undefined)
not listed: [20]
inactive: all other assays above

CC(C)=NNC(N)=S
not listed: [7]
inactive: all other assays above

Nc1ccc(C(=O)OCCCOC(=O)c2ccc(N)cc2)cc1
not listed: [5]
inactive: all other assays above

CC(C)(C)C1CCC(=O)CC1
not listed: [5] | [16] | [17] | [19]
inactive: all other assays above

CN(C)c1ccc2nc3ccc(=[N+](C)C)cc-3sc2c1
active: [4] 1.69 µM | [20] 5.2 µM | [6] 19.8 µM | [8] 12.2 µM | [11] 16.7 µM
not listed: [5]
inactive: all other assays above

Cc1cccc(C(C)(C)C)c1O
not listed: [5]
inactive: all other assays above

CC1(C)CC(O)CC(C)(C)N1[O]
active: [4] 26.2 µM | [6] 26.6 µM
not listed: [7]
inactive: all other assays above

CCCCCCCOC(=O)c1ccc(O)cc1
active: [1] 0.496 µM | [5] 24.3 µM | [20] 49.8 µM | [9] 53.1 µM | [11] 54.3 µM | [15] 19.3 µM
not listed: [7]
inactive: all other assays above
